Holding throughout (assay): NCI-60 one-dose screen, 48 h (100 = growth as untreated, 0 = no growth, -100 = all killed)
Holding throughout (conditions): 10 µM unless noted

For assay [1], the system named is T-47D breast.
Assay [2] concerns BT-549 breast.
Assay [3] relates to MDA-MB-435 melanoma.
Assay [4] deals with SW-620 colon.
In assay [5] the test system is MCF7 breast.
Assay [6] deals with HCT-116 colon.
Assay [7] deals with HCC-2998 colon.
Assay [8] has as its system KM12 colon.
The test system of assay [9] is MDA-MB-468 breast.

This is part of a sample that, as a whole, favours compounds with a hit. Of some 83,000 tested, about 20% had one in any assay.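 Each cell line was grown in a 96-well plate and treated with one concentration of compound for 48 hours. Values below 10 were considered active.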 A number with no mark means an inactive call. The source made the active and inactive calls.

On to `CCCCCCCCc1ccc(C(=O)Nc2cccc(O)c2)cc1`, for which the growth in [1] is 67.7%; in [2] it was 51.2%; in [3], 50.5%; in assay [4], 93.5%; in [5], 60.3%; in [6] it was 65%. Also, the growth in assay [7] was 109%; in assay [8], 54.3%; in assay [9] it was 90.9%.

Take `CN1CCN(C(=O)Oc2cc3c(c4ccccc24)[C@H](CCl)CN3C(=O)c2cc3cc(OCCCN4CCC4)ccc3[nH]2)[C@H]2CSSC[C@H]21`: the growth is -12.9% (active) in assay [1]; -36.8% (active) in [2]; -70.2% (active) in [3]; 4.18% (active) in [4]; 3.7% (active) in assay [5]; 6.44% (active) in assay [6]. For the same compound, the growth in assay [7] is -47% (active); in assay [8], 2.01% (active); in [9], -78.4% (active).

For the compound `COc1c(F)ccc(C(=O)Nc2ccc3nc(NC(=O)C4CCCN(S(=O)(=O)c5ccc(C(C)(C)C)cc5)C4)sc3c2)c1F` (configuration not stated), the growth is 42.5% in assay [1]; 60.4% in assay [2]; 76.7% in assay [3]; 88.5% in assay [4]; 41.5% in assay [5]; 58.3% in [6]. Further, the growth in assay [7] was 84.8%; in assay [8] it was 68.4%; in assay [9] it was 86.7%.

Turning to `C=CC(=O)Nc1ccc(C(=O)/C=C/c2ccc(N(C)C)cc2)c(O)c1`, the growth in assay [1] was 9.74% (active); in [2], -45.7% (active); in [3], -3.66% (active); in assay [4] it was 1.21% (active); in assay [5] it was 10.7%; in assay [6] it was -52.6% (active). Moreover, the growth in assay [7] is -53.2% (active); in [8] it was -64.4% (active); in assay [9], -19.8% (active).

On to `CCc1ccccc1NC(=O)N/C(N)=N/c1nc2ccccc2s1`, for which the growth is 55.8% in assay [1]; -12% (active) in [2]; -46.7% (active) in assay [3]; 21.3% in assay [4]; 11% in assay [5]; -26.2% (active) in assay [6]. The figures for the growth in assay [7], in assay [8] and in [9] were 3.52% (active), -3.54% (active) and -21.2% (active), respectively.

In the case of `COc1c(B(O)O)cc(F)cc1-c1nc2ccc3[nH]ncc3c2c2c1COCC2`, the growth in [1] was 62.6%; in assay [2], -7.9% (active); in assay [3], 87.1%; in [4] it was 34.3%; in [5], 44.7%; in assay [6] it was 19.8%. Moreover, the growth in assay [7] was 80.3%; in assay [8], 70.2%; in assay [9] it was 41.9%.

Consider `COc1ccc(N=Nc2c(N)nn3c(-c4cc5cc(Br)ccc5oc4=O)ccnc23)cc1`, for which the growth in assay [1] is 10.8%; in assay [2] it was -2.5% (active); in assay [3], 54.2%; in assay [4], 56.1%; in [5], 26.4%; in assay [6] it was 23.8%. Further, the growth was 20.2% in [7], 36.1% in assay [8] and -22.7% (active) in assay [9].

With `CN(C)C(=O)c1cc(-c2ccc3ncnc(N4CCc5cc(F)c(Cl)cc54)c3c2)cnc1N`, the growth was -59.1% (active) in assay [1]; -82.9% (active) in [2]; -58.5% (active) in [3]; -51.8% (active) in [4]; -59.9% (active) in assay [5]; -97.4% (active) in [6]. The growth in [7] was -82.2% (active); in assay [8], -58.3% (active); in assay [9] it was -80.4% (active).

On to `CC(C)C[C@H](NC(=O)CNC(=O)C[C@H]1O[C@@H]2OC3(C)CC[C@H]4[C@H](C)CC[C@@H]([C@H]1C)[C@@]24O3)B(O)O`, for which the growth is -30.8% (active) in assay [1]; -87% (active) in [2]; -71.1% (active) in [3]; -0.307% (active) in [4]; 20.3% in assay [5]; -67.2% (active) in assay [6]. For the same compound, the growth is -94.5% (active) in assay [7], -24.4% (active) in assay [8] and -58.4% (active) in assay [9].

As to `N#CC1=C(c2cccs2)Nc2c(c(-c3ccccc3)nn2-c2ccccc2)C12C(=O)Nc1ccc(Cl)cc12` (configuration not stated), the growth in assay [1] was 11%; in [2], -21.7% (active); in assay [3] it was 41.2%; in [4] it was 21.3%; in [5] it was 15.1%; in assay [6], 11.5%. Also, the figures for the growth in [7], in assay [8] and in assay [9] were 26.1%, 15.3% and -22.1% (active), respectively.

Regarding `N#C/C(=C1/C(=O)Nc2ccccc21)c1nnc(NC(=O)c2ccc(-n3c(=O)[nH]c4ccccc4c3=O)cc2)s1`, the growth in [1] is 6.13% (active); in [2], 12.1%; in assay [3] it was -85.5% (active); in assay [4] it was 65.4%; in assay [5], 7.69% (active); in assay [6], 22.8%. In addition, the figures for the growth in [7], in assay [8] and in assay [9] were 32.5%, 21.4% and 12.9%, respectively.

As for `OC1CCC(Cn2c(C(F)(F)F)cc3c(Cl)ncnc32)CC1` (configuration not stated), the growth was 82% in assay [1]; -37.7% (active) in assay [2]; 8.29% (active) in [3]; 38.8% in assay [4]; 91% in [5]; 1.57% (active) in [6]. For the same compound, the growth in assay [7] was -94% (active); in [8], 86.5%; in assay [9] it was 9.1% (active).

Consider `COc1ccc2c(c1)C(=O)N(C)C2C1c2c(cc3c(c2OC)OCO3)CCN1C` (configuration not stated), for which the growth was 56.3% in assay [1]; 68.5% in assay [2]; -21.1% (active) in assay [3]; 23.9% in [4]; 14.7% in assay [5]; 27.5% in [6]. Also, the growth in [7] is 63.2%; in assay [8], 15.9%; in [9], 8.46% (active).

These data come from PubChem BioAssay (NCI).
